The values below come from the supplement of paper PMC9177965.

“And” between values parts separate entries of the source, which are not always exact repeats. Identical values can stand only once.

For assay [1], the system named is HT29 RNF43 G659fs (RNF43 659mut, CRISPR-edited). The assay is described as follows: cell viability activity relative to DMSO (negative = inhibition); higher = more viable cells (less growth inhibition). To be noted: 5 µM; 96 h. The procedure: (§1)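 Broad Repurposing Library primary screen at a single dose of 5 uM. HT29 sg-Ctrl and HT29 RNF43 G659fs CRISPR-edited isogenic cells were seeded at 2500 cells/well in 384-well plates in duplicate and treated for 96 h. Viability was read by CellTiter-Glo and reported as % activity relative to DMSO, with MG132 as the positive control (negative = growth inhibition).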

The test system of assay [2] is HT29 sg-Ctrl (RNF43 wildtype). Described as above. To be noted: 5 µM; 96 h. The procedure:
as §1

As for `CC(=O)O[C@@]12CO[C@@H]1C[C@H](O)[C@@]1(C)C(=O)[C@H](O)C3=C(C)[C@@H](OC(=O)[C@H](O)[C@@H](NC(=O)OC(C)(C)C)c4ccccc4)C[C@@](O)([C@@H](OC(=O)c4ccccc4)[C@H]21)C3(C)C`, the cell viability activity is -58.2% in assay [1] and -58.6% in assay [2].
Take `O=C1[C@H](Cc2ccc(O)cc2)N2C(=O)CCN(C(=O)NCc3ccccc3)[C@H]2CN1Cc1cccc2ccccc12`: the cell viability activity in assay [1] was -58.4%; in assay [2] it was -41.8%.
As to `CCCSc1ccc2[nH]c(NC(=O)OC)nc2c1`, the cell viability activity was -63.8% in assay [1] and -76.8% in assay [2].
As to `Clc1ccc2c(c1)CCc1cccnc1C2=C1CCNCC1`, the cell viability activity is -39.8% in assay [1] and -28.4% in assay [2].
In the case of `COc1cccc2c1C(=O)c1c(O)c3c(c(O)c1C2=O)C[C@@](O)(C(=O)CO)C[C@@H]3O[C@H]1C[C@H](N)[C@@H](O)[C@H](C)O1`, the cell viability activity is -93.5% in assay [1] and -76.5% in assay [2].
As to `CN(c1ncccc1CNc1nc(Nc2ccc3c(c2)CC(=O)N3)ncc1C(F)(F)F)S(C)(=O)=O`, the values for the cell viability activity in assay [1] and in assay [2] were -83.7% and -83.1%, respectively.
`O=C(NC1CCN(CCCCC2(C(=O)NCC(F)(F)F)c3ccccc3-c3ccccc32)CC1)c1ccccc1-c1ccc(C(F)(F)F)cc1`: the cell viability activity is -95.7% in assay [1] and -92.3% in assay [2].
The matching figures for `O=C(/C=C/c1ccc2ccccc2n1)c1ccncc1`: -68.9% and -54%.
For `CCn1cc(-c2ccnc3[nH]c(-c4cccc(CN(C)C)c4)cc23)c(-c2ccc(NC(=O)N(C)C)cc2)n1`, the cell viability activity was -84.6% in assay [1] and -63.8% in assay [2].
As for `Cc1ccc(-n2nc(C(C)(C)C)cc2NC(=O)NCc2cc(F)ccc2Oc2ccc3c(cnn3CCO)c2)cc1`, the values for the cell viability activity in assay [1] and in assay [2] were -36.7% and -42.9%, respectively.
The matching figures for `COc1cc2c(Nc3ccc(Cl)c(Cl)c3F)ncnc2cc1OC[C@@H]1C[C@@H]2CN(C)C[C@@H]2C1`: -90.6% and -90.3%.
Turning to `COc1cc(/C=C/c2ccc(OC)cc2OC)cc(OC)c1`, the cell viability activity in assay [1] is -65.4%; in assay [2] it was -75.7%.
The matching figures for `COc1cc(OC)cc(N(CCNC(C)C)c2ccc3ncc(-c4cnn(C)c4)nc3c2)c1`: -70.3% and -64.7%.
With `CN1CCN(S(=O)(=O)c2ccc(-c3cnc(N)c(C(=O)Nc4cccnc4)n3)cc2)CC1`, the cell viability activity in assay [1] was -46.3%; in assay [2], -40.9%.
Turning to `Cc1ccc(C(=O)Nc2ccc(CN3CCN(C)CC3)c(C(F)(F)F)c2)cc1C#Cc1cnc2cccnn12`, the cell viability activity in assay [1] is -86.7%; in assay [2], -78.4%.
The matching figures for `C=CCc1cccc(/C=N/NC(=O)CN2CCN(Cc3ccccc3)CC2)c1O`: -71.9% and -42.7%.
The matching figures for `CO[C@H]1C(=O)[C@]2(C)[C@@H](OC)C[C@H]3OC[C@@]3(OC(C)=O)[C@H]2[C@H](OC(=O)c2ccccc2)[C@]2(O)C[C@H](OC(=O)[C@H](O)[C@@H](NC(=O)OC(C)(C)C)c3ccccc3)C(C)=C1C2(C)C`: -45% and -50.5%.
The matching figures for `N[C@@H](Cn1ccc(=O)n(Cc2ccccc2C(=O)O)c1=O)C(=O)O`: -36.8% and -34.1%.
Regarding `COCC[n+]1c2c(n(Cc3cnccn3)c1C)C(=O)c1ccccc1C2=O`, the cell viability activity in assay [1] is -96.6%; in assay [2] it was -95.6%.
Turning to `COc1cccc(Nc2ncnn3ccc(CN4CC[C@@H](N)[C@H](O)C4)c23)c1`, the cell viability activity in assay [1] is -24%; in assay [2], -31.4%.
As to `Cn1cncc1[C@@](N)(c1ccc(Cl)cc1)c1ccc2c(c1)c(-c1cccc(Cl)c1)cc(=O)n2C`, the cell viability activity in assay [1] was -30.6%; in assay [2] it was -33.3%.
On to `CC(=O)O[C@H]1C(=O)[C@@]2(C)[C@H]([C@H](OC(=O)c3ccccc3)[C@]3(O)C[C@H](OC(=O)[C@H](O)[C@@H](NC(=O)c4ccccc4)c4ccccc4)C(C)=C1C3(C)C)[C@]1(OC(C)=O)CO[C@@H]1C[C@@H]2O`, for which the cell viability activity was -58.4% and -50% in assay [1]; -54.2% and -52.9% in assay [2].
In the case of `CN1CCc2c(c3ccccc3n2Cc2ccccc2)C1`, the cell viability activity in assay [1] is -59.2%; in assay [2], -56.9%.
As to `CCC[C@H](Nc1nc(-c2ccc(NC(=O)NCC)c(OC)c2)ncc1C)c1cccnc1`, the values for the cell viability activity in assay [1] and in assay [2] were -57.8% and -49.4%, respectively.
The matching figures for `C=CCn1c(=O)c2cnc(Nc3ccc(N4CCN(C)CC4)cc3)nc2n1-c1cccc(C(C)(C)O)n1`: -74.4% and -81%.
The matching figures for `CCCCCCCCCCCCCCCC[N+](C)(C)Cc1ccccc1`: -46.6% and -34.3%.
The matching figures for `C=CC(=O)Nc1cccc(Sc2nc(Nc3ccc(N4CCN(C)CC4)cc3)ncc2Cl)c1`: -59.9% and -42.7%.
`Fc1ccc(-n2cc(CCCCN3CCC4(CC3)OCc3ccccc34)c3ccccc32)cc1`: the values for the cell viability activity in assay [1] and in assay [2] were -70.6% and -62.5%, respectively.
Take `Cc1ccccc1N(C)C(=O)c1ccc([S+]([O-])c2nccs2)c([N+](=O)[O-])c1` (centres undefined): the results for the cell viability activity in assay [1] and in assay [2] were -49.2% and -22.7%, respectively.
As to `O=C1NCN(c2ccccc2)C12CCN(CCCC(c1ccc(F)cc1)c1ccc(F)cc1)CC2`, the cell viability activity in assay [1] was -27.2%; in assay [2], -69.5%.
With `C[C@@H](NCCCc1cccc(C(F)(F)F)c1)c1cccc2ccccc12`, the cell viability activity is -78.1% in assay [1] and -41.7% in assay [2].
Take `Cc1nc(N)sc1-c1ccnc(Nc2ccc(N3CCOCC3)cc2)n1`: the cell viability activity in assay [1] is -59.7%; in assay [2], -59.8%.
Regarding `CC(=O)c1ccc2c(c1)[C@@H]1C=CC[C@@H]1[C@H](c1cc3c(cc1Br)OCO3)N2`, the cell viability activity in assay [1] was -69.9%; in assay [2], -56.9%.
The matching figures for `C=C1CC[C@@H]2[C@](C)(CO)[C@H](O)CC[C@@]2(C)[C@@H]1C/C=C1/C(=O)OC[C@H]1O`: -27.5% and -0.518%.
For `CN(NC(=O)CC(=O)NN(C)C(=S)c1ccccc1)C(=S)c1ccccc1`, the results for the cell viability activity in assay [1] and in assay [2] were -30.6% and -15.3%, respectively.
Take `Cc1cnc(Nc2ccc(N3CCN(C)CC3)cc2)nc1Nc1cccc(S(=O)(=O)NC(C)(C)C)c1`: the cell viability activity in assay [1] was -83.9%; in assay [2] it was -89.4%.
Regarding `CCc1cccc(CC)c1NC(=O)N1Cc2[nH]nc(NC(=O)c3ccc(N4CCN(C)CC4)cc3)c2C1`, the values for the cell viability activity in assay [1] and in assay [2] were -46.8% and -21.2%, respectively.
Turning to `COCCOc1ccc2c(c1)ncn2-c1ccc2cccc(N3CCC(N)CC3)c2n1`, the cell viability activity is -93.4% in assay [1] and -94.6% in assay [2].
As to `CC(C)[C@H](C(=O)Nc1ccc(C(=O)NO)cc1)c1ccccc1`, the cell viability activity in assay [1] is -95%; in assay [2], -89.9%.
For `Cc1nc(Nc2n[nH]c3c2CN(C(=O)N[C@H](CN(C)C)c2ccccc2)C3(C)C)c2sccc2n1`, the cell viability activity in assay [1] was -73.8%; in assay [2], -79.1%.
As for `Cc1cccc(C)c1NC(=O)CN1CCN(CCCC(c2ccc(F)cc2)c2ccc(F)cc2)CC1`, the results for the cell viability activity in assay [1] and in assay [2] were -28.2% and -46%, respectively.
For `COC(=O)C1=C(C)NC(C)=C(C(=O)OC2CCCN(Cc3ccccc3)C2)C1c1cccc([N+](=O)[O-])c1` (centres undefined), the cell viability activity in assay [1] is -85.8%; in assay [2], -85.6%.
